Screen size: about 5,500 compounds; about 2,000 (36%) were called active. Inconclusive results (about 18%) are left out. Cut-off read from the data, not from the text of the source: active = normalized growth mostly below about 0.91 (no sharp cut-off); inconclusive = no clear call, values can overlap the other calls; inactive = mostly above about 0.92. The list shows a part of the results.
Experiment: chemical genetic growth profiling, strain panel (AID 1159580);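 note: tested at 20 µM; growth read once vehicle control cultures reached saturation at 30 °C; 1 = growth at the plate median or of vehicle wells; lower values mean less growth of the strain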
Details: growth OD

Measured: normalized growth

COc1ccc(C2C(=O)c3ccccc3C2=O)cc1
active: S. cerevisiae deletion strains, locus YLR113W, strain HOG1, active compounds read low 0.767 | S. cerevisiae deletion strains, locus YPL256C, strain CLN2, active compounds read low 0.817
inactive: S. cerevisiae deletion strains, locus YJR066W, strain TOR1, active compounds read low 0.897 | S. cerevisiae deletion strains, locus YJR075W, strain HOC1, active compounds read low 0.983 | S. cerevisiae deletion strains, locus YKL009W, strain mrt4, active compounds read low 0.958 | S. cerevisiae deletion strains, locus YKL068W, active compounds read low 0.987 | S. cerevisiae deletion strains, locus YKL085W, strain MDH1 (second series), active compounds read low 0.983 | S. cerevisiae deletion strains, locus YKL085W, strain MDH1, active compounds read low 0.983 | S. cerevisiae deletion strains, locus YKL160W, strain elf1, active compounds read low 0.998 | S. cerevisiae deletion strains, locus YKR001C, strain vps1, active compounds read low 1 | S. cerevisiae deletion strains, locus YKR026C, strain gcn3, active compounds read low 0.96 | S. cerevisiae deletion strains, locus YKR091W, strain srl3, active compounds read low 1.01 | S. cerevisiae deletion strains, locus YLL001W, strain dnm1, active compounds read low 0.997 | S. cerevisiae deletion strains, locus YLL026W, active compounds read low 0.966 | S. cerevisiae deletion strains, locus YLL041C, strain sdh2, active compounds read low 0.982 | S. cerevisiae deletion strains, locus YLR027C, strain aat2, active compounds read low 0.997 | S. cerevisiae deletion strains, locus YLR039C, strain RIC1, active compounds read low 0.993 | S. cerevisiae deletion strains, locus YLR058C, strain SHM2, active compounds read low 0.993 | S. cerevisiae deletion strains, locus YLR102C, strain apc9, active compounds read low 0.989 | S. cerevisiae deletion strains, locus YLR221C, strain rsa3, active compounds read low 1 | S. cerevisiae deletion strains, locus YLR258W, strain gsy2, active compounds read low 1.01 | S. cerevisiae deletion strains, locus YLR262C, strain YPT6 (second series), active compounds read low 0.987 | S. cerevisiae deletion strains, locus YLR262C, strain YPT6, active compounds read low 1.01 | S. cerevisiae deletion strains, locus YLR268W, strain sec22, active compounds read low 1.01 | S. cerevisiae deletion strains, locus YLR320W, strain mms22, active compounds read low 1.02 | S. cerevisiae deletion strains, locus YLR330W, strain CHS5, active compounds read low 1 | S. cerevisiae deletion strains, locus YLR342W, strain FKS1 (second series), active compounds read low 1.02 | S. cerevisiae deletion strains, locus YLR342W, strain FKS1, active compounds read low 1 | S. cerevisiae deletion strains, locus YLR357W, strain rsc2, active compounds read low 1.09 | S. cerevisiae deletion strains, locus YLR370C, strain arc18, active compounds read low 1 | S. cerevisiae deletion strains, locus YLR371W, strain rom2, active compounds read low 1.01 | S. cerevisiae deletion strains, locus YLR384C, strain iki3, active compounds read low 0.992 | S. cerevisiae deletion strains, locus YLR418C, strain cdc73, active compounds read low 0.957 | S. cerevisiae deletion strains, locus YML016C, strain PPZ1, active compounds read low 1.01 | S. cerevisiae deletion strains, locus YML032C, strain rad52, active compounds read low 1.01 | S. cerevisiae deletion strains, locus YML120C, strain ndi1, active compounds read low 0.992 | S. cerevisiae deletion strains, locus YML124C, strain tub3, active compounds read low 0.994 | S. cerevisiae deletion strains, locus YMR058W, strain fet3, active compounds read low 0.979 | S. cerevisiae deletion strains, locus YMR078C, strain ctf18, active compounds read low 0.99 | S. cerevisiae deletion strains, locus YMR125W, strain sto1, active compounds read low 0.994 | S. cerevisiae deletion strains, locus YMR129W, active compounds read low 0.972 | S. cerevisiae deletion strains, locus YMR205C, strain PFK2, active compounds read low 1.01 | S. cerevisiae deletion strains, locus YMR223W, strain ubp8, active compounds read low 0.976 | S. cerevisiae deletion strains, locus YMR231W, strain pep5, active compounds read low 1.02 | S. cerevisiae deletion strains, locus YMR307W, strain GAS1, active compounds read low 1.04 | S. cerevisiae deletion strains, locus YNL067W, strain RPL9B, active compounds read low 0.932 | S. cerevisiae deletion strains, locus YNL071W, strain lat1, active compounds read low 0.986 | S. cerevisiae deletion strains, locus YNL128W, strain TEP1, active compounds read low 0.977 | S. cerevisiae deletion strains, locus YNL153C, strain GIM3, active compounds read low 0.997 | S. cerevisiae deletion strains, locus YNL183C, strain NPR1, active compounds read low 0.882 | S. cerevisiae deletion strains, locus YNL209W, strain ssb2, active compounds read low 0.992 | S. cerevisiae deletion strains, locus YNL233W, strain BNI4, active compounds read low 1 | S. cerevisiae deletion strains, locus YNL248C, strain rpa49, active compounds read low 1.05 | S. cerevisiae deletion strains, locus YNL250W, strain rad50, active compounds read low 0.987 | S. cerevisiae deletion strains, locus YNL271C, strain bni1, active compounds read low 0.983 | S. cerevisiae deletion strains, locus YNL298W, strain CLA4, active compounds read low 0.976 | S. cerevisiae deletion strains, locus YNL307C, strain MCK1, active compounds read low 1.01 | S. cerevisiae deletion strains, locus YNL322C, strain KRE1 (second series), active compounds read low 0.961 | S. cerevisiae deletion strains, locus YNR049C, strain mso1, active compounds read low 0.982 | S. cerevisiae deletion strains, locus YNR052C, strain pop2, active compounds read low 0.987 | S. cerevisiae deletion strains, locus YOL012C, strain htz1 0.937 | S. cerevisiae deletion strains, locus YOL147C, strain pex11, active compounds read low 0.992 | S. cerevisiae deletion strains, locus YOR001W, strain rrp6, active compounds read low 1.02 | S. cerevisiae deletion strains, locus YOR061W, strain CKA2, active compounds read low 0.999 | S. cerevisiae deletion strains, locus YOR069W, strain VPS5, active compounds read low 0.997 | S. cerevisiae deletion strains, locus YOR070C, strain gyp1, active compounds read low 1 | S. cerevisiae deletion strains, locus YOR080W, strain dia2, active compounds read low 1.02 | S. cerevisiae deletion strains, locus YOR083W, strain WHI5, active compounds read low 1.01 | S. cerevisiae deletion strains, locus YOR106W, strain vam3, active compounds read low 1.04 | S. cerevisiae deletion strains, locus YOR136W, strain idh2, active compounds read low 0.984 | S. cerevisiae deletion strains, locus YOR144C, strain elg1, active compounds read low 0.997 | S. cerevisiae deletion strains, locus YOR184W, strain ser1, active compounds read low 0.998 | S. cerevisiae deletion strains, locus YOR231W, strain MKK1, active compounds read low 0.878 | S. cerevisiae deletion strains, locus YOR265W, strain rbl2, active compounds read low 0.995 | S. cerevisiae deletion strains, locus YOR270C, strain vph1, active compounds read low 1.07 | S. cerevisiae deletion strains, locus YOR290C, strain snf2, active compounds read low 1 | S. cerevisiae deletion strains, locus YOR316C, strain cot1, active compounds read low 0.983 | S. cerevisiae deletion strains, locus YPL051W, strain arl3, active compounds read low 1.03 | S. cerevisiae deletion strains, locus YPL078C, strain atp4, active compounds read low 1 | S. cerevisiae deletion strains, locus YPL106C, strain sse1, active compounds read low 1.03 | S. cerevisiae deletion strains, locus YPL240C, strain hsp82, active compounds read low 0.984 | S. cerevisiae deletion strains, locus YPR119W, strain clb2, active compounds read low 0.998 | S. cerevisiae deletion strains, locus YPR141C, strain kar3, active compounds read low 0.977 | S. cerevisiae deletion strains, locus YPR163C, strain tif3, active compounds read low 0.995 | S. cerevisiae deletion strains, locus YPR167C, strain met16, active compounds read low 0.998 | S. cerevisiae deletion strains, strain wtn01, active compounds read low 0.991 | S. cerevisiae strains, strain wild type, active compounds read low 1

Source: PubChem BioAssay AID1159580 (chemical genetic matrix, 2015)
